Drawing on PubChem BioAssay (NCI), this text covers growth for 8 compounds.

Test systems include HCT-15 colon; HT29 colon; SNB-75 CNS; SNB-19 CNS; U251 CNS; SK-MEL-5 melanoma; LOX IMVI melanoma; SK-MEL-28 melanoma; SN12C renal; UO-31 renal; TK-10 renal; ACHN renal; CAKI-1 renal; A498 renal; CCRF-CEM leukemia; MOLT-4 leukemia; PC-3 prostate; UACC-62 melanoma; SK-MEL-2 melanoma; EKVX NSCLC.
What all share (assay): NCI-60 one-dose screen, 48 h (100 = growth as untreated, 0 = no growth, -100 = all killed)
Holding throughout (conditions): 10 µM unless noted

Molecules are shown by their SMILES. The panel holds about 83,000 compounds, 20% with a hit somewhere; the sample as a whole holds those more often.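 Step 1: grow cells in 96-well plates. Step 2: add test compound at a single concentration. Step 3: incubate 48 h. Step 4: record percent growth.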 Unmarked numbers belong to inactive results. The source made the active and inactive calls. The calls were made as follows: active = growth percent below 10; inactive = the rest.

On to `COc1ccc(-c2nc(Nc3ccc(F)cc3)nc(Nc3ccc4c(c3)nc(C)n4Cc3ccccc3)n2)cc1`, for which the growth in the assay on HCT-15 colon was 33.4%; with HT29 colon, 8.87% (active); in the assay with SNB-75 CNS, 68%; in the assay on SNB-19 CNS it was 60.7%; in the assay with U251 CNS, 39.2%; in the assay with SK-MEL-5 melanoma, 47.1%. Besides, the growth with LOX IMVI melanoma was 38.9%; with SK-MEL-28 melanoma, 56.6%; in the assay on SN12C renal, 48.4%; in the assay with UO-31 renal, 29.3%; with TK-10 renal, 74.9%; with ACHN renal, 37.1%. Besides, the growth in the assay with CAKI-1 renal was 83.2%; in the assay on A498 renal it was 72.7%; in the assay on CCRF-CEM leukemia, -6.22% (active); in the assay on MOLT-4 leukemia, -9.61% (active).

Regarding `CC(=O)N(CC(O)CO)c1c(I)c(C(=O)NCCO)c(I)c(C(=O)NCC(O)CO)c1I` (stereo not drawn), the growth is 96.4% in the assay on HCT-15 colon; 99.9% in the assay on HT29 colon; 95.6% in the assay with SNB-75 CNS; 106% with SNB-19 CNS; 81.3% in the assay with PC-3 prostate; 91.7% with SK-MEL-5 melanoma. Further, the growth was 111% with UACC-62 melanoma; 112% in the assay with SK-MEL-28 melanoma; 95.8% in the assay with SK-MEL-2 melanoma; 105% with EKVX NSCLC; 98.9% in the assay on SN12C renal; 69.3% with UO-31 renal. The growth in the assay on ACHN renal is 103%; with CAKI-1 renal, 99.3%; with A498 renal, 110%; in the assay on CCRF-CEM leukemia it was 93.4%; with MOLT-4 leukemia, 84.3%.

With `Cc1cc(Cl)c2c(Cl)ccc(Cl)c2n1`, the growth is 95.4% with HCT-15 colon; 102% with HT29 colon; 95.5% in the assay with SNB-75 CNS; 107% with SNB-19 CNS; 96.3% with PC-3 prostate; 102% in the assay with SK-MEL-5 melanoma. Besides, the growth is 105% with UACC-62 melanoma; 103% in the assay with LOX IMVI melanoma; 113% with SK-MEL-28 melanoma; 81.4% with SK-MEL-2 melanoma; 113% in the assay on SN12C renal; 89.8% with UO-31 renal. Also, the growth with TK-10 renal is 112%; with ACHN renal, 105%; with CAKI-1 renal it was 95%; in the assay on A498 renal, 104%; in the assay with CCRF-CEM leukemia, 98.7%; in the assay on MOLT-4 leukemia it was 95.6%.

On to `CCCCCCCCCCCCCCNc1nc(CO)ncc1-c1ccc(C(F)(F)F)cc1`, for which the growth in the assay with HCT-15 colon is 103%; in the assay on HT29 colon, 104%; with SNB-75 CNS it was 74.2%; with SNB-19 CNS it was 118%; in the assay with PC-3 prostate it was 94.6%; in the assay on SK-MEL-5 melanoma, 98.5%. Moreover, the growth in the assay on UACC-62 melanoma was 95.5%; with LOX IMVI melanoma, 91.6%; with SK-MEL-28 melanoma it was 108%; in the assay on SK-MEL-2 melanoma, 94.6%; in the assay on SN12C renal, 102%; in the assay on UO-31 renal, 79.1%. Further, the growth is 102% in the assay on ACHN renal; 93.8% in the assay with CAKI-1 renal; 86.4% with A498 renal; 93.6% in the assay on CCRF-CEM leukemia; 99.6% with MOLT-4 leukemia.

In the case of `COc1cc(/C=C/C(=O)CC(=O)/C=C/c2cc(Br)c(OC)c(OC)c2)cc(Br)c1OC`, the growth was 109% with HCT-15 colon; 103% with HT29 colon; 93.7% with SNB-75 CNS; 99.8% in the assay with SNB-19 CNS; 105% in the assay on PC-3 prostate; 108% in the assay on SK-MEL-5 melanoma. Besides, the growth in the assay on UACC-62 melanoma is 101%; in the assay with LOX IMVI melanoma, 97.8%; with SK-MEL-28 melanoma it was 106%; with EKVX NSCLC, 105%; with SN12C renal, 96.6%; in the assay with UO-31 renal it was 87.9%. The growth was 109% in the assay with TK-10 renal; 109% with ACHN renal; 105% with CAKI-1 renal; 98.4% with A498 renal; 71.5% in the assay with MOLT-4 leukemia.

Regarding `Nc1nc(N)c(N=Nc2c(Br)cc(S(N)(=O)=O)cc2Br)c(N)n1`, the growth is 114% with HCT-15 colon; 115% in the assay with HT29 colon; 90.6% with SNB-75 CNS; 97.5% with SNB-19 CNS; 95.1% in the assay with PC-3 prostate; 98.2% with SK-MEL-5 melanoma. The growth is 91.8% in the assay with UACC-62 melanoma; 110% in the assay with LOX IMVI melanoma; 99.5% in the assay on SK-MEL-28 melanoma; 94.9% in the assay with SK-MEL-2 melanoma; 103% in the assay on SN12C renal; 98% with UO-31 renal. The growth was 122% in the assay with TK-10 renal; 114% in the assay on ACHN renal; 99% in the assay on CAKI-1 renal; 96.4% in the assay on A498 renal; 88.3% in the assay with CCRF-CEM leukemia; 95.2% in the assay on MOLT-4 leukemia.

Regarding `FC(F)(F)c1ccc2c(c1)n1cnnc1c1nncn21`, the growth in the assay with HCT-15 colon is 111%; in the assay with HT29 colon it was 107%; in the assay with SNB-75 CNS it was 103%; in the assay with SNB-19 CNS, 107%; in the assay with PC-3 prostate, 98.3%; in the assay with SK-MEL-5 melanoma, 98.7%. The growth in the assay on UACC-62 melanoma is 110%; in the assay on LOX IMVI melanoma, 108%; in the assay with SK-MEL-28 melanoma, 115%; in the assay with EKVX NSCLC, 94.4%; in the assay on SN12C renal it was 106%; with UO-31 renal, 87.6%. Moreover, the growth with TK-10 renal was 100%; in the assay with ACHN renal it was 112%; in the assay with CAKI-1 renal it was 97%; in the assay with A498 renal, 94.7%; in the assay on MOLT-4 leukemia, 96.4%.

On to `N#CC1=C(N)Oc2cc(N)ccc2C1c1ccc(F)cc1` (stereo not drawn), for which the growth was 46.9% in the assay on HCT-15 colon; 46.4% in the assay with HT29 colon; 67.2% with SNB-75 CNS; 81.1% in the assay on SNB-19 CNS; 90.8% in the assay on PC-3 prostate; 74.7% in the assay with UACC-62 melanoma. Further, the growth in the assay with LOX IMVI melanoma was 78.1%; with SK-MEL-28 melanoma it was 84.8%; in the assay with SK-MEL-2 melanoma, 79.8%; in the assay with EKVX NSCLC, 97.1%; in the assay with SN12C renal it was 90.4%; in the assay with UO-31 renal, 79.5%. For the same compound, the growth in the assay with TK-10 renal was 84.8%; in the assay with ACHN renal, 99.4%; with CAKI-1 renal it was 62.6%; in the assay on A498 renal it was 64.8%; with CCRF-CEM leukemia, 66.6%; in the assay on MOLT-4 leukemia, 70.8%.
